Tgondii IFNg: blocks Toxoplasma gondii growth in the presence of IFN-gamma | Toxoplasma gondii growth in IFN-gamma-treated host cells; hits give low values | activity change, negative = inhibition, % (no concentration beside the values) | hit rate 3.8% among 69,000 | AID 1259416; in the data active = activity change below about -70%, passing the limit was not always enough;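 also: host cells are HeLa cells infected with Toxoplasma gondii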
Large screens that a line does not name were inactive; ! = a repeat was not active. Shown is part of a subset that was picked to be rich in hits.

Cc1ccccc1NC(=O)c1c(O)c2cccnc2n(Cc2ccccc2)c1=O	none
CCc1ccc(CN2CCOC3CNCC[C@@H]32)o1 (stereo not given in full)	none
Cc1cccc(NC(=O)c2cc3cccnc3n(Cc3ccc(Cl)cc3)c2=O)c1C	none
O=C(NCc1ccccc1F)c1c(O)c2cccnc2n(Cc2ccccc2)c1=O	Tgondii IFNg -112
CCc1ccc(NC(=O)c2c(O)c3cccnc3n(Cc3ccccc3)c2=O)cc1	none
COc1ccc2c(c1)C1(CCN(C(=O)c3cnoc3C)CC1)CC2CC(=O)O (stereo not given)	none
COc1cccc(CC(C)NC2CCN(C(=O)c3ccc(C)cc3)CC2)c1 (stereo not given)	none
c1ccc(OCC2CC3NCCOC3C2)nc1 (stereo not given)	none
C=CCN1CCN(C)C2(CCN(c3cccnc3)CC2)C1=O	none
CC(=O)Nc1ccc(NC(=O)c2cc3cccnc3n(Cc3ccccc3F)c2=O)cc1	none
Cc1noc(C)c1CN1CCO[C@H]2CN(C(=O)c3cccs3)C[C@@H]21	none
COc1ccccc1[C@H]1CN(c2nccnc2C)[C@@H]2C3CCN(CC3)[C@H]12	none
CC(NC(=O)c1cc2cccnc2n(Cc2ccccc2F)c1=O)c1ccccc1 (stereo not given)	none
C=CCN1C[C@H]2CN(c3ccc(C)nn3)CCC[C@]2(C(=O)O)C1	none
CN1CCC2(CCCN(CC3CCOC3)C2)C1=O (stereo not given)	none
Cc1ccc(NC(=O)c2cc3cccnc3n(Cc3ccc(F)cc3)c2=O)cc1	none
Cc1ccc(F)cc1NC(=O)c1c(O)c2cccnc2n(Cc2ccccc2)c1=O	none
O=C(Nc1ccc(F)c(Cl)c1)c1c(O)c2cccnc2n(Cc2ccccc2)c1=O	none
CCSc1nc(CC(=O)N2CCCCC2CN2CCOCC2)cs1 (stereo not given)	none
O=C(NC(=S)Nc1cc(C(F)(F)F)cc(C(F)(F)F)c1)Oc1ccccc1	Tgondii IFNg -98
Cc1noc(C)c1CN1CCC2C1CC(=O)N2c1cnn(C)c1 (stereo not given)	none
O=C(Nc1ccc(F)c(F)c1)c1c(O)c2cccnc2n(Cc2ccccc2)c1=O	none
C[C@@H]1O[C@@H](O[C@H]2CC[C@]3(C=O)C4CC[C@]5(C)[C@@H](C6=CC(=O)OC6)CC[C@]5(O)C4CC[C@]3(O)C2)[C@H](O)[C@H](O)[C@H]1O (stereo not given in full)	none
O=C(NCCc1ccccc1)c1cc2cccnc2n(Cc2ccc(Cl)cc2)c1=O	none
Cc1ccc(F)c(NC(=O)c2c(O)c3cccnc3n(Cc3ccccc3)c2=O)c1	none
O=C(NCc1ccccc1)c1c(O)c2cccnc2n(Cc2ccccc2)c1=O	Tgondii IFNg -116
CC(C)N1CCO[C@H]2CN(Cc3ccsc3)C[C@@H]21	none
COCCN1CCO[C@H]2CN(C(=O)Cc3ccccn3)CC[C@@H]2C1	none
CCCN1CC2CCC1C2Oc1cccnc1 (stereo not given)	none
c1ccc(CO[C@@H]2C[C@@H]3CN(c4ncccn4)CCN3C2)cc1	none
C[C@]12CCC3C(CC[C@]4(O)C[C@@H](O)CC[C@]34C=O)[C@@]1(O)CCC2C1=CC(=O)OC1 (stereo not given in full)	Tgondii IFNg -84!
CC(C)(NC(=O)c1cccs1)C(=O)NCCc1cnc[nH]1	none
COCc1cncc2c1CCN(S(=O)(=O)C1CC1)C2	none
Cc1cc(C)c(NC(=O)c2cc3cccnc3n(Cc3ccc(F)cc3)c2=O)c(C)c1	Tgondii IFNg -78
C=CCN1CC[C@H]2[C@@H]1CCN2C(=O)Cc1cccs1	none
C[C@@H]1C[C@@H]([C@H](O)CC2CC(=O)NC(=O)C2)C(=O)[C@@H](C)C1	Tgondii IFNg -79
CN(C)CCN1CCN(CC2CC2)c2ncccc2C1	none
Cc1ccc(NC(=O)c2c(O)c3cccnc3n(Cc3ccccc3)c2=O)c(C)c1	none
Cc1ccc(C(=O)N2CCC(NC(C)Cc3ccccc3F)CC2)cc1 (stereo not given)	none
N#Cc1ccccc1NC(=O)c1cc2cccnc2n(Cc2ccccc2)c1=O	none
O=C(Nc1ccc(F)cc1F)c1cc2cccnc2n(Cc2ccc(F)cc2)c1=O	none
COc1ccc(NC(=O)c2c(O)c3cccnc3n(Cc3ccccc3)c2=O)cc1	none
COCc1cncc2c1CCN(C1CCOC1)C2 (stereo not given)	Tgondii IFNg -109
CN(C)[C@@H]1CN(Cc2ccoc2)[C@H]2COC[C@@H]12	none
CC(CCc1ccccc1)NC(=O)c1cc2cccnc2n(Cc2ccccc2)c1=O (stereo not given)	none
CC(NC(=O)c1c(O)c2cccnc2n(Cc2ccccc2)c1=O)c1ccc(F)cc1 (stereo not given)	Tgondii IFNg -113
O=C(Nc1ccc(F)cc1)c1c(O)c2cccnc2n(Cc2ccccc2)c1=O	none
Cc1ccc(NC(=O)c2cc3cccnc3n(Cc3ccc(F)cc3)c2=O)c(C)c1	none
O=C(Nc1cccc(Cl)c1)c1c(O)c2cccnc2n(Cc2ccccc2)c1=O	none
CCc1ccccc1NC(=O)c1c(O)c2cccnc2n(Cc2ccccc2)c1=O	Tgondii IFNg -88
O=C(NC1CCCCCCCCCCC1)c1cc2cccnc2n(Cc2ccc(F)cc2)c1=O	none
CCN1C[C@H]2CN(c3cc(OC)ncn3)CCC[C@]2(C(=O)O)C1	none
COCc1cncc2c1CCN(Cc1ccncc1)C2	none
O=C(c1cn(-c2ccccc2)nn1)N1C[C@H]2C[C@@H](C1)c1cccc(=O)n1C2	none
O=C1NCCN2CCN(C3CCN(Cc4cccnc4)CC3)CC12 (stereo not given)	none
CN(C)[C@H]1CN(C(=O)Cc2ccccn2)C[C@H]2CCCO[C@H]21	none
Clc1cncc(OC[C@H]2CO[C@@H]3CN(Cc4cccs4)C[C@@H]23)c1	none
COCc1cncc2c1CCN(CC(C)C)C2	none
CC(NC(=O)c1cc2cccnc2n(Cc2ccccc2)c1=O)c1ccccc1 (stereo not given)	Tgondii IFNg -91
CNC(=O)C1CC2CN(Cc3c(C)noc3C)CC1O2 (stereo not given)	none
O=C(NCc1cccs1)c1c(O)c2cccnc2n(Cc2ccccc2)c1=O	Tgondii IFNg -111
CCC(C)N1CCC2(CC1)C(=O)N(c1cncnc1)c1ccccc12 (stereo not given)	none
COCCNC(=O)[C@H]1C[C@H]2CCN(Cc3c(C)noc3C)C[C@H]2O1	none
COC[C@H]1CCC[C@]12CN(Cc1c(C)noc1C)CCO2	none
